Test results taken from the supplement of paper PMC10849652.
Of roughly 8,800 targets only a part is listed; those with a hit were picked by preference. About 0.5% of all pairs of compound and target were hits.

Compound: O=C(CCCCCCC(=O)Nc1ccccc1)NO [vorinostat]
Test: log2 fold change, soluble protein after heating vs DMSO (PISA); higher = thermal stabilisation; K562 lysate, 10 uM; active = over 0.2 and 3.5 SD of the protein, either way, in both replicates (recomputed)
Summary of the method: (§1)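 K562 pellets were dounce-homogenised in PBS pH 7.4 containing 1 mM MgCl2, and the crude extract, at 1 mg/mL protein, was exposed to 10 μM compound for 30 min. Aliquots were heated for 3 min across 48°C-58°C, pooled, brought to 0.5% NP-40 at 4°C and spun at 21,000xg for 90 min, with the supernatant taken as soluble protein. TMTpro 16plex LC-MS/MS with equalised channel sums quantified that protein. Values are log-two fold changes in thermal stability relative to solvent controls, taken from duplicates.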

Sequence of UniProt Q16891 (Q16891 whole entry, looked up): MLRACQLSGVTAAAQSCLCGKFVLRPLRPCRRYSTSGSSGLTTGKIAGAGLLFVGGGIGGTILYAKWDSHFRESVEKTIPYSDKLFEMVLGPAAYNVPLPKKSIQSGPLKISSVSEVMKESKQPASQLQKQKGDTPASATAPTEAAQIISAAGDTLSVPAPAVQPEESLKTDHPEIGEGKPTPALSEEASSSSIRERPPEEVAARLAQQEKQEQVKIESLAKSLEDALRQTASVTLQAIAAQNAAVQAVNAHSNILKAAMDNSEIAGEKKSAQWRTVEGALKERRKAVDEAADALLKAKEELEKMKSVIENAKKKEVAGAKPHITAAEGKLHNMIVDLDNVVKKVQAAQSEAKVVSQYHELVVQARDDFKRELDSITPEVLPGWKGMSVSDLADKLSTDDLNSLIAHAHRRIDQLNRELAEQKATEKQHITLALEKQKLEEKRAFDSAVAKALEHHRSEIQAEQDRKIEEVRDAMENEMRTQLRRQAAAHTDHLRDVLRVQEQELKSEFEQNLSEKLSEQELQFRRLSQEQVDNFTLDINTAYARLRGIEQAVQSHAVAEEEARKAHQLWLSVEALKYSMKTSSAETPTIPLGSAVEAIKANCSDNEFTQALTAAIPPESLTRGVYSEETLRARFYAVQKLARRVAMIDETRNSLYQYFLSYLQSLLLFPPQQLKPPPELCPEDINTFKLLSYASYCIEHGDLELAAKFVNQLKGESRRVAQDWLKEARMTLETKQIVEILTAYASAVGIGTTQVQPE
Sequence of UniProt Q15046 (Q15046 whole entry, looked up): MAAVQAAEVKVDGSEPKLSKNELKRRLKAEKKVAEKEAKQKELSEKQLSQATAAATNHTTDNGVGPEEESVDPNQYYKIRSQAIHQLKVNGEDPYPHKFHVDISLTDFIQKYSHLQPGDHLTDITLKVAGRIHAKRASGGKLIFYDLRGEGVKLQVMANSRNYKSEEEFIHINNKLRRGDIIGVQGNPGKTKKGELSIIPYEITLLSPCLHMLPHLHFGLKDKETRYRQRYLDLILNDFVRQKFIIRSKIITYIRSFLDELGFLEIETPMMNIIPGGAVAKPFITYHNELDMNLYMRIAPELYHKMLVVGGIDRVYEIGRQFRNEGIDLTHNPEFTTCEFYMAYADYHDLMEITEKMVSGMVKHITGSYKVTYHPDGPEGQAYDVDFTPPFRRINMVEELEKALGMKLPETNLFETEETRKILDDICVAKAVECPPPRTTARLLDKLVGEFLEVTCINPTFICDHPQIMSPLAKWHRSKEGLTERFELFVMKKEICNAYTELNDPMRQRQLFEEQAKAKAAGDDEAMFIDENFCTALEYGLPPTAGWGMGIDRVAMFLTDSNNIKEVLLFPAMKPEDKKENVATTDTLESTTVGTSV
Sequence of UniProt Q9BT25 (Q9BT25 whole entry, looked up): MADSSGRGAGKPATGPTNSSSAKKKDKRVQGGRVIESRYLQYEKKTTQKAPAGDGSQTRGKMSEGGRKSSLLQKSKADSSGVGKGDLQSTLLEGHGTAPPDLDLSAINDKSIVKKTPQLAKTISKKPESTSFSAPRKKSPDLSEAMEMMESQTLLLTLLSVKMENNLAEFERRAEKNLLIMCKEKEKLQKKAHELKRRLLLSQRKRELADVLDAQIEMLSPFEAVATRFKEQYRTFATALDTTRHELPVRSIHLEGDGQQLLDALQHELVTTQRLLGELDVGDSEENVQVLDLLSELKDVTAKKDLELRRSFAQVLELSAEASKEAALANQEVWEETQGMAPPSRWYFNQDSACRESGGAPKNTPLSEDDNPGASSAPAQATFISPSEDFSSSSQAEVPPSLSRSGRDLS
Sequence of UniProt Q5T447 (Q5T447 whole entry, looked up): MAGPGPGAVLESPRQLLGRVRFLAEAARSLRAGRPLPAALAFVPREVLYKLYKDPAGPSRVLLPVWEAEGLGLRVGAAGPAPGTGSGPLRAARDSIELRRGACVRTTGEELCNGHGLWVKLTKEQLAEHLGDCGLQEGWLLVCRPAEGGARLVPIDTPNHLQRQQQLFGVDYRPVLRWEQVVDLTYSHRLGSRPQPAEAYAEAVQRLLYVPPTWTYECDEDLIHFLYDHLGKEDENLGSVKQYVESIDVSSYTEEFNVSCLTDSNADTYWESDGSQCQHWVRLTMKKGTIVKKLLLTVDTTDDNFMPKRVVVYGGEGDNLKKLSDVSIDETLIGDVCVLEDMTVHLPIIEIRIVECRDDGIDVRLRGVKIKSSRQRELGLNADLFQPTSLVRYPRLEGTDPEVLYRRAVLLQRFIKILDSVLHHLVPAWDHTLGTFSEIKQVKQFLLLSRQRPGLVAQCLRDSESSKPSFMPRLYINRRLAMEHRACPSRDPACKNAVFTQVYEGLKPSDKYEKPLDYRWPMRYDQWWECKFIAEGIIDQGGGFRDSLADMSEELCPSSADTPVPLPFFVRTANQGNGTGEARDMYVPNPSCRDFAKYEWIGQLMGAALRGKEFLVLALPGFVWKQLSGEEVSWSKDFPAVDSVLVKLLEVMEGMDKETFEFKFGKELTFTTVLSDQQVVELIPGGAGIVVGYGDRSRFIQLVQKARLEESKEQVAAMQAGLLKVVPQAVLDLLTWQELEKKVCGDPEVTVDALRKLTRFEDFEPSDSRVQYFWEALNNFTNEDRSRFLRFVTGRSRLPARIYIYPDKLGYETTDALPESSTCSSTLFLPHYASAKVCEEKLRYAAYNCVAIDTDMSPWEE
Sequence of UniProt Q9H6D7 (Q9H6D7 whole entry, looked up): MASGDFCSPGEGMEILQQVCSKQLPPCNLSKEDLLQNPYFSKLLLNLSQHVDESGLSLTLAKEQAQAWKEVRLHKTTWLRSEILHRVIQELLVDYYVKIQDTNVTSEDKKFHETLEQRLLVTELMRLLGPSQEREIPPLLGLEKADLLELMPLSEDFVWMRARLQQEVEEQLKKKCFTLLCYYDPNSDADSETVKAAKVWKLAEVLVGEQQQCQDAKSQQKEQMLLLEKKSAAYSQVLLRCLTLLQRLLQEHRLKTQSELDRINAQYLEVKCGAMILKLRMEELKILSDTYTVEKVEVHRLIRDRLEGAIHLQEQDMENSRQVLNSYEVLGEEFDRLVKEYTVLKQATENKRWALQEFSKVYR
Sequence of UniProt Q99729 (Q99729 whole entry, looked up): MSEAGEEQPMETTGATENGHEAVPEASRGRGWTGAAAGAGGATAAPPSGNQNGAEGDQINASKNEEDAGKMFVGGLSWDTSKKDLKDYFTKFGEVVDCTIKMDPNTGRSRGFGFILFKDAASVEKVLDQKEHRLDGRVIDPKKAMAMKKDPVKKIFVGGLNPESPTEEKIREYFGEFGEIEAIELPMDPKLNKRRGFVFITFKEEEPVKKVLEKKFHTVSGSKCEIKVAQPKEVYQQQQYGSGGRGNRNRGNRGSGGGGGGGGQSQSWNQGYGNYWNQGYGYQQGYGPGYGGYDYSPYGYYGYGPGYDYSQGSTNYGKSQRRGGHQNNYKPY
Sequence of UniProt Q9NWZ3 (Q9NWZ3 whole entry, looked up): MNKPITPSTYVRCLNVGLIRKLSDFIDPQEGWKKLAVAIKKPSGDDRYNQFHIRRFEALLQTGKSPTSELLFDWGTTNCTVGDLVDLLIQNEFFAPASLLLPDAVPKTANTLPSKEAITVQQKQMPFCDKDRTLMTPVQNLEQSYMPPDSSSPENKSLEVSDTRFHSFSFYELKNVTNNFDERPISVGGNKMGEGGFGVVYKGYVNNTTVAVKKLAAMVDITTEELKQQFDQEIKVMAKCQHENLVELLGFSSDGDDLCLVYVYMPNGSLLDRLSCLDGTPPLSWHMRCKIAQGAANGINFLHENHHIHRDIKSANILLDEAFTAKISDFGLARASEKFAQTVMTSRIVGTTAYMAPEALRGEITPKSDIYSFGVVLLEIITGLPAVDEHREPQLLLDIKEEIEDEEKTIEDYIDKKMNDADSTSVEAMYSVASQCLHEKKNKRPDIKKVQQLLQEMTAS
Sequence of UniProt Q13418 (Q13418 whole entry, looked up): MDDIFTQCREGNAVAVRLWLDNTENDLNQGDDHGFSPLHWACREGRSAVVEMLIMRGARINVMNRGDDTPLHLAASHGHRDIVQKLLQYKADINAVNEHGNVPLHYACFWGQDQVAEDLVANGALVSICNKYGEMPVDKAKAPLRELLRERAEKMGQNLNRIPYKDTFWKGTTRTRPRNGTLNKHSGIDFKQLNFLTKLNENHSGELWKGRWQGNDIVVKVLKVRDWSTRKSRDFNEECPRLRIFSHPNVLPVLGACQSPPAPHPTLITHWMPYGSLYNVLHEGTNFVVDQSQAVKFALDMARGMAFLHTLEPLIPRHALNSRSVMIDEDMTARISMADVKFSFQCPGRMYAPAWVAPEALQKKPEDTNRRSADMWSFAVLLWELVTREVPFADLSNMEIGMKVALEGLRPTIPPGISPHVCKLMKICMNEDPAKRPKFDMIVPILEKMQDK
Sequence of UniProt O75367 (O75367 whole entry, looked up): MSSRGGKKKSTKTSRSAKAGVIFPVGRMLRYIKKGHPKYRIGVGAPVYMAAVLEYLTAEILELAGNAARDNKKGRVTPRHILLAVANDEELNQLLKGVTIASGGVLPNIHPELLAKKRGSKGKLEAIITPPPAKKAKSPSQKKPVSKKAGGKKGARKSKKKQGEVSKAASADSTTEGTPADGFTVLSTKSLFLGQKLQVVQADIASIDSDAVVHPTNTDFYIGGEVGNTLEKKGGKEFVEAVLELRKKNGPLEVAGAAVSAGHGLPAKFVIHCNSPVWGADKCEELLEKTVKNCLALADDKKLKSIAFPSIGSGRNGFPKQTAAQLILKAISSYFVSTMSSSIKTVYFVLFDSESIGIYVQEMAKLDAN
Sequence of UniProt Q8NC54 (Q8NC54 whole entry, looked up): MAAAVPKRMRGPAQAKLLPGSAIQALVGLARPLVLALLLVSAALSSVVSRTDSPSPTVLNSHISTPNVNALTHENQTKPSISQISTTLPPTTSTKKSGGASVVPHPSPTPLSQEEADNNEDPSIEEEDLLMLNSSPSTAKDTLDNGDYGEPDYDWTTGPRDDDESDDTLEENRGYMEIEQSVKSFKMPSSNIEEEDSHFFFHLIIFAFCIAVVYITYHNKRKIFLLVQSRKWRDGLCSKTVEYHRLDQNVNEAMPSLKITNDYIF

log2 fold change, inactive:
HSPA8 (UniProt E9PK54) -0.004
HNRNPUL2 (UniProt Q1KMD3) -0.017
KDM1A (UniProt O60341) -0.163
IMMT (UniProt Q16891) 0.056
HIST2H2AA3 (UniProt Q6FI13) 0.12
ISY1 isoform 1 (UniProt Q9ULR0) 0.05
HLCS (UniProt P50747) -0.054
HSD17B12 (UniProt Q53GQ0) -0.009
GTF2A1 (UniProt P52655) 0.094
IL18R1 (UniProt Q13478) 0.198
IRAK4 (UniProt Q9NWZ3) -0.218
GLUD2 (UniProt P49448) 0.096
HNRNPD isoform 2 (UniProt Q14103) 0.155
KARS1 (UniProt Q15046) -0.011
HNRNPAB isoform 3 (UniProt Q99729) 0.189
KBTBD2 (UniProt Q8IY47) 0.145
H2AFY (UniProt O75367) 0.142
KCT2 (UniProt Q8NC54) 0.157

log2 fold change, active:
GTPBP2 (UniProt Q9BX10) -0.289
GMDS (UniProt O60547) -0.309
ILK (UniProt Q13418) -0.343
INF2 (UniProt Q27J81) -0.333
ITPKA (UniProt P23677) -0.36
INTS3 (UniProt Q68E01) -0.244
KBTBD4 isoform 2 (UniProt Q9NVX7) -0.311
HNRNPL (UniProt P14866) -0.445
HK1 isoform 2 (UniProt P19367) -0.264
HAUS8 (UniProt Q9BT25) -0.38
HAUS6 (UniProt Q7Z4H7) -0.3
HAUS7 isoform 2 (UniProt Q99871) -0.416
HAUS4 (UniProt Q9H6D7) -0.255
HECTD3 (UniProt Q5T447) -0.253
GTF2H1 (UniProt P32780) -0.412
HMGCS1 (UniProt Q01581) 0.53
ISOC2 (UniProt Q96AB3) 0.304
IGF2BP3 (UniProt O00425) -0.305

Compound: O=C(O)c1ccc2c(c1)nc(Nc1cccc(Cl)c1)c1ccncc12 [silmitasertib]
Test: as above
Summary of the method: as §1

log2 fold change, inactive:
GTPBP2 (UniProt Q9BX10) 0
GMDS (UniProt O60547) 0.041
HSPA8 (UniProt E9PK54) -0.037
ILK (UniProt Q13418) 0.086
HNRNPUL2 (UniProt Q1KMD3) 0.022
KDM1A (UniProt O60341) 0.009
INF2 (UniProt Q27J81) -0.027
ITPKA (UniProt P23677) 0.09
INTS3 (UniProt Q68E01) 0.015
KBTBD4 isoform 2 (UniProt Q9NVX7) 0.012
HNRNPL (UniProt P14866) 0.072
HK1 isoform 2 (UniProt P19367) 0.028
HAUS8 (UniProt Q9BT25) 0.022
IMMT (UniProt Q16891) 0.033
HIST2H2AA3 (UniProt Q6FI13) -0.073
HAUS6 (UniProt Q7Z4H7) 0.014
ISY1 isoform 1 (UniProt Q9ULR0) 0.032
HLCS (UniProt P50747) -0.012
HSD17B12 (UniProt Q53GQ0) -0.05
HAUS7 isoform 2 (UniProt Q99871) -0.029
GTF2A1 (UniProt P52655) -0.043
IL18R1 (UniProt Q13478) -0.33
IRAK4 (UniProt Q9NWZ3) 0.055
GLUD2 (UniProt P49448) 0.022
HAUS4 (UniProt Q9H6D7) 0.045
HNRNPD isoform 2 (UniProt Q14103) 0.009
HECTD3 (UniProt Q5T447) 0.109
GTF2H1 (UniProt P32780) 0
KARS1 (UniProt Q15046) 0.022
HMGCS1 (UniProt Q01581) 0.011
HNRNPAB isoform 3 (UniProt Q99729) -0.01
ISOC2 (UniProt Q96AB3) -0.036
IGF2BP3 (UniProt O00425) 0.025
KBTBD2 (UniProt Q8IY47) -0.039
H2AFY (UniProt O75367) -0.029
KCT2 (UniProt Q8NC54) 0.005
